# In the library only some 2.4% were active in any assay of this set; here they are far more common.
# PPC-1+TRAIL kill: PPC-1 cancer cell killing with TRAIL present; PPC-1 cells + TRAIL, ATPLite viability luminescence; cell killing (% activity), % at 4 µM or 5 µM; hit rate 0.41% among 220,000; AID 1443;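 active means cell killing above 50% in the first pass at 4 µM, then a duplicate retest at 5 µM averaging 50% or more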
# HSF1 inhib: HSF1 inhibition; NIH3T3-HGL HSE-luciferase, MG132-induced, luminescence 8 h; hits give low values; activity change, negative = inhibition, % at 7.5 µM (by protocol); hit rate 0.77% among 300,000;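 active means more than half of replicate wells show activity change below -50%, luminescence cut by over half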;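 further: luciferase reports HSF-1 transcriptional activity via heat shock element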
# HSP90 refold inh: inhibitors of HSP90 luciferase refolding in rabbit reticulocyte lysate; luciferase refolding luminescence, 3 h; inhibition, % at 5.6 µM; hit rate 0.91% among 290,000;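 active means inhibition above the screen-wide mean plus 3 SD, computed separately per campaign, cut at about 16% in these data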;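 further: inhibitors lower the luminescence because luciferase stays unfolded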
# TRAIL sens C8: caspase-8 TRAIL sensitization; NB7+C8 cells + TRAIL, ATPlite viability luminescence; AID 624354; hit rate 1% among 360,000; inhibition (viability loss, TRAIL sensitization), % at 10 µM;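 active means compounds causing at least 50% loss of cell viability in the single-dose screen, relative to plate controls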
# STAT3 inh: STAT3 signaling inhibition; hit rate 0.89% among 190,000; U3A cells, IL-6 STAT3-luciferase reporter, luminescence; host cell line lacks STAT1; inhibition, % at 5.5 µM;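 active means inhibition above the mean inhibition across all screened compounds plus 3 SD, cut at about 44% in these data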
# STAT1 inh: STAT1 signaling inhibition; hit rate 0.35% among 200,000; inhibition, % at 5.5 µM; NIH 3T3 STAT1-luciferase reporter, IFN-gamma, luminescence;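 active means inhibition above a set limit, the mean inhibition across all tested compounds plus 3 SD, cut at about 34% in these data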
# HSP90 confirm: confirmation of HSP90 inhibitors; shares compounds with HSP90 refold inh; rabbit reticulocyte lysate, luciferase refolding luminescence, 3 h; inhibition, % at 5.9 µM; hit rate 64% among 2,300; AID 1846; in the data active means inhibition above about 18%
# FLuc counter: blocks native firefly luciferase in HSP90 counter-screen | shares compounds with HSP90 refold inh | inhibition, % at 5.9 µM | purified native firefly luciferase, luminescence | hit rate 48% among 2,300;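 active means inhibition above the mean inhibition of all tested sample wells plus 3 SD, cut at about 10% in these data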
# Numbers stand for hits; . = inactive; / = no result shown.
SMILES,PPC-1+TRAIL kill,HSF1 inhib,HSP90 refold inh,TRAIL sens C8,STAT3 inh,STAT1 inh,HSP90 confirm,FLuc counter
O=C(Nc1nncs1)c1cc(S(=O)(=O)N2CCOCC2)ccc1Cl,/,.,.,.,/,/,/,/
Cc1ccc(-c2cnn3c(N4CCOCC4)cc(C)nc23)cc1,/,-68,40,.,/,/,48,53
O=C(NCC1CC1)c1cc2c(c(-c3cccc(-c4ccccc4F)c3)n1)[C@@H](CCO)N(C(=O)CC1CC1)C2,/,/,/,.,/,/,/,/
CCc1ccc(C(=O)Nc2nc3ccccc3[nH]2)cc1,/,.,80,96,/,/,90,85
Cc1oc(C(=O)O)cc1COc1ccc2c3c(c(=O)oc2c1C)CCCC3,.,/,/,/,/,/,/,/
CC1=C(C(=O)N2CCCCCC2)CC(CC(=O)NCCCN(C)C)C(=O)N1Cc1ccccc1 (stereo not given),/,/,/,.,/,/,/,/
O=C(Nc1nc2ccccc2[nH]1)c1ccccc1OC(F)F,/,.,30,69,/,/,55,45
CC(C)C(=O)Nc1ccc2nn(-c3ccc(F)cc3)nc2c1,/,.,25,.,/,/,28,20
Cc1cc(N2CCOCC2)n2ncc(-c3ccc(Cl)cc3)c2n1,.,/,35,.,/,/,48,55
Cn1nc(CC(=O)N2CCN(c3ccccc3)CC2)c2ccccc2c1=O,.,.,.,.,.,.,/,/
O=C(Nc1nc(-c2ccc3ccccc3c2)cs1)C1CCN(S(=O)(=O)c2cccs2)CC1,.,.,.,.,.,.,/,/
Cc1ccc2nc(SCC3CCCCO3)[nH]c2c1 (stereo not given),.,.,30,.,/,/,64,61
COc1ccc(C(C(=O)Nc2ccc3c(c2)OCCO3)n2c(=O)c(-c3ccco3)nc3ccccc32)cc1 (stereo not given),/,/,/,.,/,/,/,/
Cc1ccc(C(=O)Nc2ccc3ncccc3c2)cc1,/,.,50,90,/,/,71,58
COc1ccc(Nc2nc(OC)nc(OC)n2)cc1,/,.,.,.,/,/,/,/
CCOC(=O)[C@]12CCCC=C1N(Cc1ccccc1)C(=O)[C@H](CC(=O)NCC13CC4CC(CC(C4)C1)C3)C2,/,/,/,.,/,/,/,/
Cc1ccc(NC(=S)NC(=O)C2CC2)c(C)c1,/,.,31,.,/,/,.,.
Cc1oc(-c2ccc3c(c2)OCCO3)cc1C(=O)NC(CCC(=O)O)C(=O)O (stereo not given),.,.,64,.,.,.,77,33
Fc1cccc2sc(Nc3nc4cc5c(cc4s3)OCO5)nc12,.,.,.,.,.,.,/,/
Cc1ccc2nc3n(c(=O)c2c1)-c1cc2ccccc2cc1C(=O)NC3Cc1ccccc1 (stereo not given),/,/,/,.,/,/,/,/
Cc1cc(/C=C(\C#N)C(=O)N2CCOCC2)c(C)n1C1CCCC1,.,.,37,.,/,/,52,48
CCc1nnc(N/N=C/c2ccc(-c3ccc([N+](=O)[O-])cc3)o2)n1N,.,.,36,.,.,.,.,.
Cc1sc(NC(=O)C2CC(=O)N(Cc3ccco3)C2)nc1-c1ccccc1 (stereo not given),/,/,/,.,/,/,/,/
Cn1c(=O)n(-c2ccc(Cl)cc2)c(=O)c2c3c(sc21)COC(C)(C)C3,.,.,41,.,.,.,.,.
O=C(Nc1ccccn1)c1ccc(C(=O)c2ccccc2)cc1,/,.,/,.,/,/,/,/
SMILES,PPC-1+TRAIL kill,HSF1 inhib,HSP90 refold inh,TRAIL sens C8,STAT3 inh,STAT1 inh,HSP90 confirm,FLuc counter
O=c1c2c(nc3n1CCCCC3)sc1c(O)c(Br)ccc12,.,.,23,.,.,.,35,37
CCCCNC(=O)COC(=O)c1c2c(nc3ccccc13)CCC2,/,.,33,.,/,/,.,.
CN(C(=O)c1ccco1)c1nnc(C23CC4CC(CC(C4)C2)C3)s1,.,.,.,.,.,.,/,/
Cc1ccc2nc(-c3sc4nc(C)cc(C)c4c3N)[nH]c2c1,.,-61,25,56,.,.,23,19
Cc1nc2c(OCc3cc(Cl)cc(Cl)c3)cccn2c1N(C)C(=O)CCC1CCCC1,/,/,/,.,/,/,/,/
COc1ccc(N(C(=O)c2ccco2)S(=O)(=O)c2ccc(F)cc2)cc1,.,.,17,.,.,.,.,.
Cc1ccc2c(c1)N(CC(=O)Nc1ccccc1F)C(=O)CO2,/,.,22,.,/,/,.,.
Cc1sc2nc3c4ccccc4c(NCc4ccco4)nn3c(=O)c2c1C,.,/,79,.,.,.,.,.
CCn1cc([N+](=O)[O-])c(C(=O)Nc2cc(C)on2)n1,.,.,.,.,.,.,/,/

# Compound activity from PubChem.
